# Data as given in PubChem BioAssay (EPA / NIEHS).
# Active and inactive are the calls of the source. Rule for the calls: active = hit-call score of the fitted dose curve at least 0.9, where 1 is the maximum; inactive = score below 0.9.
# Legend:
# [1] = APR_HepG2_CellCycleArrest_24hr: Apredica 24-hour HepG2 Assay for Cell Cycle Arrest (AID 2282905); settings: imaging, actives raise or lower the signal;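 note: cell cycle arrest scored as ratio of 2N to 4N nuclear DNA content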
# Summary of the method: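 Cell cycle arrest is scored from nuclear DNA content measured by high-content imaging of Hoechst 33342-stained HepG2 cells following 24-hour treatment at ten concentrations up to 200 uM, with DMSO as baseline.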
# [2] = APR_HepG2_NuclearSize_24hr: Apredica 24-hour HepG2 Assay for Nuclear Size (AID 2282907); settings: high-content imaging, actives raise or lower the signal
# Summary of the method: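 Compounds in DMSO (final 0.5%) were added to human HepG2 hepatoma cells at ten concentrations up to 200 uM for 24 hr. Fixed nuclei were stained with Hoechst 33342, and nuclear diameter was quantified from automated images.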
# [3] = APR_HepG2_CellLoss_24hr: Apredica 24-hour HepG2 Assay for Cell Loss (AID 2282908); settings: high-content imaging;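 for AC50: fit in both directions so a hit may be cell loss or gain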
# Summary of the method: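 Cell number is quantified by fluorescence imaging of Hoechst 33342-stained nuclei following dosing at 0.39–200 uM in 0.5% DMSO. Curves are fitted in both directions from the DMSO baseline.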
# [4] = APR_HepG2_MicrotubuleCSK_24hr: Apredica 24-hour HepG2 Assay for Microtubule CSK Stabilty (AID 2282909); settings: HepG2 microtubule cytoskeleton imaging, actives raise or lower the signal
# Summary of the method: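 Steps: dose HepG2 for 24 h (0.39–200 uM, 0.5% DMSO); fix 30 min in 3.7% formaldehyde at room temperature; permeabilize; stain alpha-tubulin 60 min; image microtubule cytoskeleton at 20x. Signal change fitted in both directions relative to DMSO.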
# [5] = APR_HepG2_MitoticArrest_24hr: Apredica 24-hour HepG2 Assay for Mitotic Arrest (AID 2282910); settings: high-content imaging, actives raise or lower the signal
# Summary of the method: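 HepG2 human liver cells were exposed to compounds at 0.39–200 uM (10 concentrations, duplicate) in 0.5% v/v DMSO for 24 hr, then fixed and immunostained for phospho-histone H3 with Hoechst 33342. Mitotic arrest came from HCS fluorescent imaging, fitted bidirectionally against DMSO.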
# [6] = APR_HepG2_MitoMembPot_24hr: Apredica 24-hour HepG2 Assay for Mitochondrial Membrane Potential (AID 2282911); settings: imaging, actives raise or lower the signal
# Summary of the method: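 Human hepatoma HepG2 cultures received ten compound concentrations up to 200 uM for 24 hr. Membrane-potential dye signal, captured by automated fluorescence microscopy, was scored for gain or loss against DMSO controls.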
# [7] = APR_HepG2_MitoMass_24hr: Apredica 24-hour HepG2 Assay for Mitochondrial Mass (AID 2282912); settings: high-content imaging, actives raise or lower the signal
# Summary of the method: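 The liver line HepG2 was dosed in duplicate across a 0.39–200 uM series, with final DMSO held at 0.5% v/v, and harvested at 24 hr. High-content imaging measured mitochondrial dye staining.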
# [8] = APR_HepG2_p53Act_24hr: Apredica 24-hour HepG2 Assay for p53 Activation (AID 2282913); settings: high-content imaging, actives raise or lower the signal;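 note: p53 protein immunofluorescence averaged per cell in HepG2 with Hoechst nuclei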
# Summary of the method: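 Automated fluorescence imaging quantifies p53 immunostaining in HepG2 cells after a 24 hr exposure (0.39–200 uM, duplicate, 0.5% DMSO). Nuclei are located by Hoechst 33342 staining.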
# [9] = APR_HepG2_CellCycleArrest_72hr: Apredica 72-hour HepG2 Assay for Cell Cycle Arrest (AID 2282914); settings: high-content imaging, actives raise or lower the signal
# Summary of the method: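 Cell cycle arrest in HepG2 was scored from nuclear DNA content after 72 hr compound treatment (0.39–200 uM). Activity, either gain or loss, was fitted against the DMSO baseline.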
# [10] = APR_HepG2_P-H2AX_72hr: Apredica 72-hour HepG2 Assay for H2AX Phosphorylation (AID 2282916); settings: imaging, actives raise or lower the signal;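 note: phospho-histone H2A.x immunostain intensity per cell marking DNA damage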
# Summary of the method: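 Following 72 hr treatment with 0.39–200 uM compound, HepG2 cells were formaldehyde-fixed, permeabilized and stained for phospho-H2A.x; signal was measured by high-content imaging and fitted bidirectionally against DMSO controls.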
# [11] = APR_HepG2_MitoMembPot_72hr: Apredica 72-hour HepG2 Assay for Mitochondrial Membrane Potential (AID 2282917); settings: imaging, actives raise or lower the signal
# Summary of the method: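 HepG2 cells exposed 72 h to compounds at 0.39–200 uM (0.5% v/v DMSO, duplicates); MitoTracker Red CMXRos 250 nM loaded 30 min before 3.7% formaldehyde fixation, imaged by HCS fluorescence. Bidirectional fit versus DMSO.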
# [12] = APR_HepG2_MitoticArrest_72hr: Apredica 72-hour HepG2 Assay for Mitotic Arrest (AID 2282918); settings: high-content imaging, actives raise or lower the signal
# Summary of the method: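 Mitotic arrest in HepG2 is scored from phospho-histone H3 staining after 72 hr dosing across 0.39–200 uM, with DMSO at 0.5% v/v. Nuclei are identified by Hoechst 33342 and fluorescence intensity is quantified per cell.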
# [13] = APR_HepG2_MicrotubuleCSK_72hr: Apredica 72-hour HepG2 Assay for Microtubule CSK Stabilty (AID 2282919); settings: HepG2 microtubule cytoskeleton, high-content imaging, actives raise or lower the signal
# Summary of the method: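 HepG2 human liver cells were dosed for 72 h at ten concentrations from 0.39 to 200 uM in duplicate (0.5% v/v DMSO final). Fixed, permeabilized cells were immunostained for alpha-tubulin (Cy5) with a Hoechst counterstain and imaged at 20x.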
# [14] = APR_HepG2_P-H2AX_24hr: Apredica 24-hour HepG2 Assay for H2AX Phosphorylation (AID 2282920); settings: high-content imaging, actives raise or lower the signal
# Summary of the method: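 Signal comes from a FITC-labeled secondary detecting phospho-histone H2A.x in fixed HepG2 cells, quantified by automated imaging at 20x. Dosing ran 24 hr across 0.39–200 uM with 0.5% v/v DMSO.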
# [15] = APR_HepG2_StressKinase_72hr: Apredica 72-hour HepG2 Assay for Stress Kinase (AID 2282921); settings: HepG2 stress kinase (phospho-c-Jun) imaging, actives raise or lower the signal
# Summary of the method: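 Fluorescence intensity of Cy3-tagged anti-phospho-c-Jun antibody, quantified per cell from Hoechst-defined nuclei across six images per well, served as the read-out following 72 h exposure (0.39–200 uM, 0.5% v/v DMSO).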
# [16] = APR_HepG2_StressKinase_24hr: Apredica 24-hour HepG2 Assay for Stress Kinase (AID 2282922); settings: HepG2 stress kinase (phospho-c-Jun) imaging, actives raise or lower the signal
# Summary of the method: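 HepG2 cells exposed 24 hr to compound at 0.39–200 uM (10 concentrations, duplicate), 0.5% v/v DMSO final. Fixed in 3.7% formaldehyde, permeabilized with Triton X-100, immunolabeled for phospho-c-Jun with Hoechst 33342; HCS fluorescence imaging, bidirectional fit versus DMSO.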
# [17] = APR_HepG2_p53Act_72hr: Apredica 72-hour HepG2 Assay for p53 Activation (AID 2282923); settings: high-content imaging, actives raise or lower the signal;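 note: average cellular p53 protein immunofluorescence intensity in HepG2 cells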
# Summary of the method: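 HepG2 monolayers receive test compounds in duplicate at ten concentrations (0.39 through 200 uM) for 72 hr. They are then formaldehyde-fixed, antibody-labelled for p53, Hoechst-stained and imaged, with activity fitted bidirectionally versus DMSO.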
# [18] = APR_HepG2_MitoMass_72hr: Apredica 72-hour HepG2 Assay for Mitochondrial Mass (AID 2282924); settings: high-content imaging, actives raise or lower the signal;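 note: MitoTracker Red CMXRos stain intensity per cell imaged as mitochondrial mass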
# Summary of the method: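 HepG2 cells were exposed for 72 hr to compounds at 0.39–200 uM (ten concentrations, duplicate, 0.5% v/v DMSO final). Live cells were stained with 250 nM MitoTracker Red CMXRos for 30 min, then fixed in 3.7% formaldehyde and imaged by HCS fluorescence.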
# [19] = APR_HepG2_CellLoss_72hr: Apredica 72-hour HepG2 Assay for Cell Loss (AID 2282915); settings: high-content imaging
# Summary of the method: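 HepG2 cells were exposed for 72 hr to compounds at 0.39–200 uM (ten concentrations, duplicate) in 0.5% v/v final DMSO. Nuclei were stained with Hoechst 33342 after 3.7% formaldehyde fixation, imaged at 20x, and counted; fits bidirectional versus DMSO.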
smiles,measurement,setting,value
COCCO,outcome,[1],inactive
same,outcome,[2],inactive
same,outcome,[3],inactive
same,outcome,[4],inactive
same,outcome,[5],inactive
same,outcome,[6],inactive
same,outcome,[7],inactive
same,outcome,[8],inactive
same,outcome,[9],inactive
same,outcome,[10],inactive
same,outcome,[11],inactive
same,outcome,[12],inactive
same,outcome,[13],inactive
same,outcome,[14],inactive
same,outcome,[15],inactive
same,outcome,[16],inactive
same,outcome,[17],inactive
same,outcome,[18],inactive
CCN(Cc1c(F)cccc1Cl)c1c([N+](=O)[O-])cc(C(F)(F)F)cc1[N+](=O)[O-],outcome,[1],inactive
same,outcome,[2],inactive
same,outcome,[3],inactive
same,outcome,[5],inactive
same,outcome,[6],inactive
same,outcome,[7],inactive
same,outcome,[8],inactive
same,outcome,[9],inactive
same,outcome,[10],inactive
same,outcome,[11],inactive
same,AC50,[13],34.6 µM (active)
same,outcome,[14],inactive
same,outcome,[15],inactive
same,outcome,[16],inactive
same,outcome,[17],inactive
same,outcome,[18],inactive
CCSC(=O)N(CC(C)C)CC(C)C,outcome,[1],inactive
same,outcome,[3],inactive
same,outcome,[6],inactive
same,outcome,[7],inactive
same,outcome,[8],inactive
same,outcome,[9],inactive
same,outcome,[19],inactive
same,outcome,[10],inactive
same,outcome,[11],inactive
same,outcome,[12],inactive
same,outcome,[13],inactive
same,outcome,[14],inactive
same,outcome,[15],inactive
same,outcome,[16],inactive
same,outcome,[17],inactive
same,outcome,[18],inactive
CCCCCCC(C)OC(=O)COc1nc(F)c(Cl)c(N)c1Cl (centres undefined),outcome,[1],inactive
same,outcome,[3],inactive
same,outcome,[6],inactive
same,outcome,[7],inactive
same,outcome,[8],inactive
same,outcome,[9],inactive
same,outcome,[10],inactive
same,outcome,[11],inactive
same,outcome,[12],inactive
same,AC50,[13],106 µM (active)
same,outcome,[14],inactive
same,outcome,[15],inactive
same,outcome,[16],inactive
same,outcome,[17],inactive
same,outcome,[18],inactive
CC1(C)C(C=C(Cl)Cl)C1C(=O)OCc1cccc(Oc2ccccc2)c1 (centres undefined),outcome,[1],inactive
same,outcome,[3],inactive
same,AC50,[6],100 µM (active)
same,outcome,[7],inactive
same,outcome,[8],inactive
same,AC50,[9],101 µM (active)
same,outcome,[10],inactive
same,outcome,[11],inactive
same,AC50,[13],100 µM (active)
same,outcome,[14],inactive
same,outcome,[15],inactive
same,outcome,[16],inactive
same,outcome,[17],inactive
same,outcome,[18],inactive
CC(C)CCCCCCc1ccc(O)cc1,AC50,[1],96.8 µM (active)
same,AC50,[3],26.8 µM (active)
same,AC50,[4],65.4 µM (active)
same,AC50,[6],115 µM (active)
same,AC50,[7],34.5 µM (active)
same,outcome,[8],inactive
same,AC50,[9],123 µM (active)
same,AC50,[19],28.8 µM (active)
same,AC50,[10],30.1 µM (active)
same,outcome,[11],inactive
same,AC50,[13],62.1 µM (active)
same,AC50,[14],100 µM (active)
same,outcome,[15],inactive
same,outcome,[16],inactive
same,AC50,[17],29.7 µM (active)
same,AC50,[18],21.4 µM (active)
OB(O)O,outcome,[1],inactive
same,outcome,[3],inactive
same,outcome,[6],inactive
same,outcome,[7],inactive
same,outcome,[8],inactive
same,outcome,[9],inactive
same,outcome,[10],inactive
same,outcome,[11],inactive
same,outcome,[13],inactive
same,outcome,[14],inactive
same,outcome,[15],inactive
same,outcome,[16],inactive
same,outcome,[17],inactive
same,outcome,[18],inactive
Cc1nn(C)c(Oc2ccccc2)c1C=NOCc1ccc(C(=O)OC(C)(C)C)cc1,AC50,[1],29.9 µM (active)
same,AC50,[3],6.62 µM (active)
same,outcome,[6],inactive
same,outcome,[7],inactive
same,outcome,[8],inactive
same,AC50,[9],19.8 µM (active)
same,outcome,[10],inactive
same,outcome,[11],inactive
same,AC50,[12],40.3 µM (active)
same,AC50,[13],21.2 µM (active)
same,outcome,[14],inactive
same,outcome,[15],inactive
same,outcome,[16],inactive
same,outcome,[17],inactive
same,outcome,[18],inactive
